This note sets out measurements from PubChem BioAssay (NCI).

Holding throughout (assay): NCI-60 one-dose screen, 48 h (100 = growth as untreated, 0 = no growth, -100 = all killed)
What all share (conditions): 10 µM

In assay [1] the test system is HCT-15 colon.
Assay [2] has as its system HT29 colon.
For assay [3], the system named is SNB-75 CNS.
Assay [4] has as its system SNB-19 CNS.
In assay [5] the test system is SK-MEL-5 melanoma.
The subject of assay [6] is UACC-62 melanoma.
In assay [7] the test system is LOX IMVI melanoma.
The subject of assay [8] is SK-MEL-28 melanoma.
The subject of assay [9] is PC-3 prostate.
The subject of assay [10] is U251 CNS.

Molecules are shown by their SMILES. The panel holds about 83,000 compounds, 20% with a hit somewhere; the sample as a whole holds those more often.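 Negative percent growth values reflect cell death: -40 means 40% of the cells present at the start died, and -100 means all died.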 Unmarked numbers belong to inactive results. Active and inactive are the calls of the source. The calls were made as follows: active = growth percent below 10; inactive = the rest.

With `CCOC(=O)C1=CSC2=NC3=C(CCC/C3=C\c3cc(OC)c(OC)c(OC)c3)C(c3cc(OC)c(OC)c(OC)c3)N12` (stereo not given), the growth in [1] is 57.7%; in assay [2], 12.9%; in assay [3] it was 39.1%; in assay [4], 85.1%; in [5], 60.3%; in [6], 74.4%. The growth in [7] is 23%; in assay [8] it was 67.2%.
As to `O=C(c1ccccc1)N(C(=O)c1ccccc1)N1CCCC1`, the growth in assay [1] is 107%; in assay [2], 102%; in assay [3], 87.3%; in assay [4], 107%; in assay [5], 98.4%; in assay [6], 85.8%. Further, the growth in [7] is 90.9%; in assay [8] it was 114%.
Turning to `COc1ccc(-c2nn(-c3cccc(Cl)c3)cc2-c2cc(-c3ccccc3)nc(N)n2)cc1`, the growth in [1] was 44.5%; in assay [2], 19.5%; in [3] it was 89.9%; in assay [4], 75.2%; in assay [9], 40%; in assay [5], 73.3%. Also, the growth in assay [6] is 74.3%; in assay [7], -84.1% (active); in [8] it was 83.8%.
In the case of `Cc1cccc(N=Cc2ccccc2O)c1C`, the growth in assay [1] is 108%; in [2], 97.7%; in assay [3], 97.3%; in [4], 90.5%; in assay [9], 94.6%; in [5], 103%. Also, the growth in assay [6] was 95.2%; in [8], 106%.
As to `COc1cc(-c2nn(-c3ccc(NC(=O)NCCNS(=O)(=O)c4ccc(F)cc4)cc3)cc2-c2ccncc2)ccc1Cl`, the growth in [1] was 47.7%; in [2], -24.9% (active); in assay [3], 13.8%; in [10], 4.44% (active); in assay [9], 8.93% (active); in [5] it was -63.6% (active). Further, the growth in [6] is 25.7%; in [7] it was 1.79% (active); in assay [8], 26.4%.
Take `Oc1ccc(/C=N/N=C2c3ccccc3-c3ccccc32)c(O)c1`: the growth was 46.4% in [1]; 97.5% in assay [2]; 73.1% in assay [3]; 78.7% in assay [10]; 72.9% in assay [9]; 25.8% in assay [5]. The figures for the growth in assay [6], in assay [7] and in assay [8] were 58.6%, 70.3% and 74.5%, respectively.
As to `CCN(CC)c1ccc(/C=C2\SC(=O)C(Nc3nnc(-c4cccnc4SCc4ccccc4)o3)C2=O)cc1` (stereo not given), the growth in [1] is 15.2%; in assay [2], 3.09% (active); in assay [3], 44.1%; in assay [10], 3.89% (active); in assay [9] it was 16.9%; in assay [5] it was 27.4%. In addition, the figures for the growth in assay [6], in assay [7] and in assay [8] were 30.2%, 42.3% and 50.8%, respectively.
As to `CCN(CC)CCCC(C)N=C(C1=C(C(=NC(C)CCCN(CC)CC)c2cccc(OC)c2)C(=O)NC1=O)c1cccc(OC)c1` (stereo not given), the growth is -30.7% (active) in assay [1]; -10.5% (active) in assay [2]; -28.5% (active) in assay [3]; -51.3% (active) in assay [10]; 3.15% (active) in assay [9]; -93.8% (active) in assay [5]. For the same compound, the growth in assay [6] was -75.4% (active); in [7], -73.9% (active); in assay [8] it was -69.1% (active).
In the case of `N#CC1=CC2CN(Cc3ccccc3)C1C1C(=O)N(c3ccccc3)C(=O)C21` (stereo not given), the growth is 96.5% in assay [1]; 103% in assay [2]; 91.1% in [3]; 101% in assay [4]; 93.3% in assay [5]; 90.7% in [6]. The growth is 89.2% in [7] and 102% in assay [8].
As for `COc1cc(-c2csc(NC(=O)Nc3ccc(Cl)c(C(F)(F)F)c3)n2)cc(OC)c1OC`, the growth is 10.5% in assay [1]; 4.27% (active) in assay [2]; -7.01% (active) in assay [3]; -9.73% (active) in assay [10]; -0.311% (active) in [9]; -79.9% (active) in [5]. Further, the growth was 1.56% (active) in [6], -19.2% (active) in assay [7] and 15.3% in assay [8].
Take `COc1ccc(/C=C/c2nnc(/C=C/c3ccc(OC)c(OC)c3)o2)cc1OC`: the growth in assay [1] was 21.6%; in assay [2] it was -7.7% (active); in assay [3], 38.4%; in assay [10], 16.2%; in assay [9] it was 31.5%; in [5], 2.81% (active). Further, the growth is 9.17% (active) in assay [6], 4.41% (active) in assay [7] and 30.6% in assay [8].
Take `C[n+]1c2ccccc2nc2ccccc21`: the growth in assay [1] is 21.3%; in assay [2], 21.2%; in assay [3] it was 22.8%; in assay [10], 4.11% (active); in [9], 7.71% (active); in [5], 3.8% (active). Moreover, the figures for the growth in assay [6], in assay [7] and in [8] were -34.3% (active), -36.5% (active) and -2.36% (active), respectively.
With `CCOC(=O)C1=CSC2=NC3=C(CCC/C3=C\c3ccc(Cl)cc3)C(c3ccc(Cl)cc3)N12` (stereo not given), the growth in assay [1] is 91.9%; in assay [2], 82.8%; in [3] it was 86.4%; in assay [4] it was 81.3%; in assay [9] it was 101%; in [5], 84.7%. Besides, the growth in assay [6] is 82%; in [8] it was 99.5%.
Turning to `CCOc1ccccc1/C=N\N=C(\N)N/N=C/c1ccccc1OCC`, the growth in assay [1] is 24.7%; in assay [2], 10.7%; in assay [3], -3.85% (active); in assay [10] it was 38.3%; in assay [9], 31.9%; in assay [5], 17.8%. In addition, the growth in assay [6] was 30.9%; in [7] it was 30.9%; in [8] it was 42.9%.
As to `CC(C)N(CCOc1ccc(-c2nc3sccn3c2-c2ccnc(S(C)(=O)=O)n2)cc1)C(C)C`, the growth was 92.8% in assay [1]; 60.3% in assay [2]; 83.5% in assay [3]; 91.4% in [10]; 62.5% in assay [9]; 39.2% in assay [5]. Also, the figures for the growth in assay [6], in assay [7] and in assay [8] were 83.9%, 72.7% and 104%, respectively.
